The molecules below were run on HCC1937 (assay: relative cell viability, compound alone, vs DMSO (fraction of DMSO control); higher = less growth inhibition). Details: 72 h.
`Cc1nc2c([nH]1)c(=O)n(C)c(=O)n2Cc1ccco1` [Furafylline] showed a relative cell viability of 0.721.
`N#Cc1ccc(Oc2cccc(NC(=O)Nc3ccc(Cl)c(C(F)(F)F)c3)c2)cc1` was tested, and the relative cell viability was 0.1.
With `CCc1ccc(CCOc2ccc(CC3SC(=O)NC3=O)cc2)nc1` (stereo unspecified) [Pioglitazone] the relative cell viability was 1.17.
`CC[C@H](C)C(=O)O[C@H]1C[C@@H](C)C=C2C=C[C@H](C)[C@H](CC[C@@H]3C[C@@H](O)CC(=O)O3)[C@H]21` [Lovastatin] showed a relative cell viability of 1.13.
`O=C(NN1CCCCC1)c1nn(-c2ccc(Cl)cc2Cl)c(-c2ccc(C#Cc3ccc(C(F)(F)F)cc3)s2)c1CNS(=O)(=O)N1CCCC1` gave a relative cell viability of 1.01.
Work on `C[C@@H]1O[C@@H](O[C@H]2[C@H](Oc3cc(O)c4c(c3)O[C@H](c3ccc(O)cc3)CC4=O)O[C@H](CO)[C@@H](O)[C@@H]2O)[C@H](O)[C@H](O)[C@H]1O` [Naringin] yielded a relative cell viability of 1.24.
`C[C@H](CCC(=O)O)[C@H]1CC[C@H]2[C@@H]3C[C@H](O)[C@@H]4C[C@H](O)CC[C@]4(C)[C@H]3CC[C@]12C` [Hyodeoxycholic acid] showed a relative cell viability of 0.929.
`COc1cc(C(C)=O)ccc1O` [Acetovanillone] gave a relative cell viability of 0.833.
In the case of `COc1ccc(-n2c(SCCCN3C(=O)c4cccc5cccc(c45)C3=O)nnc2-c2ccncc2)cc1`, the relative cell viability is reported as 0.661.
With `COc1ccc([C@@H]2OC[C@H]3[C@@H]2CO[C@@H]3c2ccc(O[C@@H]3O[C@H](CO)[C@@H](O)[C@H](O)[C@H]3O)c(OC)c2)cc1OC` [Forsythin] the relative cell viability was 1.22.
`O=C(Nc1cccnc1)N1CCC(Cc2cccc(Oc3ccc(C(F)(F)F)cn3)c2)CC1` was tested, and the relative cell viability was 1.14.
For `CCc1c(-c2ccccc2)c(-c2ccccc2)nn1-c1ccccc1-c1cccc(OCC(=O)O)c1`, the relative cell viability was 1.18.
With `CCN(CC)Cc1ccc(C(=O)N(CCc2ccccc2OC)[C@@H]2CCNC2)cc1` the relative cell viability was 1.45.
Work on `C[C@H](CCOc1cccc(CC(=O)O)c1)N(Cc1cccc(C(F)(F)F)c1Cl)CC(c1ccccc1)c1ccccc1` yielded a relative cell viability of 0.632.
Molecule `CNC(=O)c1cccc(NC(=O)N2CCC(Oc3ccccc3Cl)CC2)c1` has a relative cell viability of 0.991.
`O=C(OC(C(F)(F)F)C(F)(F)F)N1CCC(C(O)(c2ccc3c(c2)OCO3)c2ccc3c(c2)OCO3)CC1` showed a relative cell viability of 1.06.
`CN(C)c1cccc(-c2c3c(=O)n(-c4ccccc4Cl)[nH]c3cc(=O)n2C)c1` gave a relative cell viability of 0.903.
Molecule `CC(C)(C)NC(=O)[C@H]1CC[C@H]2[C@@H]3CC[C@H]4NC(=O)C=C[C@]4(C)[C@H]3CC[C@]12C` [Finasteride] has a relative cell viability of 1.17.
For `CC[C@@H]1/C=C(\C)C[C@H](C)C[C@H](OC)[C@H]2O[C@@](O)(C(=O)C(=O)N3CCCC[C@H]3C(=O)O[C@H](/C(C)=C/[C@@H]3CC[C@@H](O)[C@H](OC)C3)[C@H](C)[C@@H](O)CC1=O)[C@H](C)C[C@@H]2OC` [Ascomycin], the relative cell viability was 0.185.
Molecule `O=C(O)CN(CC(=O)O)c1ccccc1OCCOc1ccccc1N(CC(=O)O)CC(=O)O` has a relative cell viability of 0.633.
`COc1cccc(CNc2ccc(S(=O)(=O)Nc3nc4ccccc4s3)cc2)c1O` gave a relative cell viability of 1.01.
Molecule `CC(C)[C@H]1CC[C@H](C(=O)N[C@H](Cc2ccccc2)C(=O)O)CC1` [Nateglinide] has a relative cell viability of 0.682.
`CCN(CC)c1ccc(C=NNC(=O)c2ccncc2)c(O)c1` was tested, and the relative cell viability was 0.4.
`Cc1nc(Nc2cnn(C3CCNCC3)c2)nc2c1N(C)C(=O)c1cc3ccccc3cc1N2C` showed a relative cell viability of 0.354.
Work on `CC(C)(CCCCCC(O)CCCCCC(C)(C)C(=O)O)C(=O)O` yielded a relative cell viability of 0.598.
Molecule `Oc1ccc2c(c1)OCO2` [Sesamol] has a relative cell viability of 0.804.
Molecule `CCCCCCCCCCCCCCOc1ccc(C(=O)OCC(=O)N(C)CC(=O)OCC)o1` [Olumacostat Glasaretil] has a relative cell viability of 0.812.
In the case of `CC1(C)CC[C@]2(C(=O)O[C@@H]3O[C@H](CO)[C@@H](O)[C@H](O)[C@H]3O)CC[C@]3(C)C(=CC[C@@H]4[C@@]5(C)CC[C@H](O[C@@H]6O[C@H](C(=O)O)[C@@H](O)[C@H](O)[C@H]6O[C@@H]6O[C@H](CO)[C@@H](O)[C@H](O)[C@H]6O)C(C)(C)[C@@H]5CC[C@]43C)[C@@H]2C1` [Ginsenoside Ro], the relative cell viability is reported as 1.02.
With `COc1ccc2c(c1)c(CC(=O)O)c(C)n2C(=O)c1ccc(Cl)cc1` [Indometacin] the relative cell viability was 1.28.
Work on `CCCCCCCCCCC[C@@H](C[C@@H]1OC(=O)[C@H]1CCCCCC)OC(=O)[C@H](CC(C)C)NC=O` [Orlistat] yielded a relative cell viability of 0.977.
Molecule `CCC(=O)O[C@]1(C(=O)CCl)[C@@H](C)C[C@H]2[C@@H]3C[C@H](F)C4=CC(=O)C=C[C@]4(C)[C@@]3(F)[C@@H](O)C[C@@]21C` [Halobetasol Propionate] has a relative cell viability of 1.12.

From the supplement of paper PMC9492666
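Note: viability read out with the CCK-8 kit in 96-well plates, screening a set of 303 compounds acting on lipid metabolism targets.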
